Reference: PubChem BioAssay AID1159580 (chemical genetic matrix, 2015)
Several values for one entry are separate records, joined by “and”; a condition that tells them apart may be missing. Identical values can stand only once. In all, about 5,500 compounds went through this assay and about 2,000 (36%) were called active. Roughly 18% stayed inconclusive and do not appear here. No stated cut-off is given here; in the data, active means normalized growth mostly below about 0.91 (no sharp cut-off); inconclusive means no clear call, values can overlap the other calls; inactive means mostly above about 0.92. This is one part of the list.

Test: chemical genetic growth profiling, strain panel (AID 1159580);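 further: tested at 20 µM; growth read once vehicle control cultures reached saturation at 30 °C; 1 = growth at the plate median or of vehicle wells; lower values mean less growth of the strain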
Conditions: S. cerevisiae deletion strains, growth OD
[1] = locus YPL055C, strain LGE1, active compounds read low
[2] = locus YPL241C, strain CIN2, active compounds read low

Measured: normalized growth

Cc1cc(C)c(NC(=O)C[C@H](CC(=O)O)c2cccc3ccccc23)c(C(=O)N2CCC3(CCCC3)CC2)c1
inactive: locus YAL040C, strain CLN3, active compounds read low 1.01 | locus YCL061C, strain MRC1 (second series), active compounds read low 0.986 | locus YDR363W, strain ESC2, active compounds read low 0.973 | locus YER002W, strain NOP16, active compounds read low 0.975 | locus YGR078C, strain PAC10, active compounds read low 0.972 | locus YGR229C, strain SMI1, active compounds read low 1.01 | locus YMR263W, strain SAP30, active compounds read low 0.995 | locus YNL175C, strain NOP13, active compounds read low 0.976 | locus YNL197C, strain WHI3, active compounds read low 0.964 | locus YNL224C, strain SQS1, active compounds read low 0.977 | locus YNL322C, strain KRE1, active compounds read low 0.99 | locus YOR083W, strain WHI5 (second series), active compounds read low 0.977 | [1] 0.972 | [2] 0.987

CC(C)(C#N)O[C@@H]1O[C@H](CO)[C@@H](O)[C@H](O)[C@H]1O
inactive: locus YAL013W, strain DEP1, active compounds read low 1 | locus YAL021C, strain ccr4, active compounds read low 1.01 | locus YAL026C, strain drs2, active compounds read low 1 | locus YAL030W, strain snc1, active compounds read low 1 | locus YBL061C, strain skt5, active compounds read low 0.998 | locus YBR009C, strain hhf1, active compounds read low 1 | locus YBR021W, strain FUR4, active compounds read low 1.1 | locus YBR023C, strain chs3, active compounds read low 1 | locus YBR171W, strain sec66, active compounds read low 1.01 | locus YBR229C, strain ROT2, active compounds read low 0.997 | locus YBR231C, strain swc5, active compounds read low 0.998 | locus YBR279W, strain paf1, active compounds read low 1.01 | locus YCL011C, strain gbp2, active compounds read low 1.01 | locus YCL016C, strain dcc1, active compounds read low 1 | locus YCL029C, strain bik1, active compounds read low 0.993 | locus YCL069W, strain vba3, active compounds read low 0.997 | locus YCR088W, strain abp1, active compounds read low 1.01 | locus YDL005C, strain med2, active compounds read low 0.993 | locus YDL035C, strain GPR1, active compounds read low 1.02 | locus YDL040C, strain nat1, active compounds read low 1.01 | locus YDL074C, strain BRE1, active compounds read low 1.02 | locus YDL101C, strain DUN1, active compounds read low 1.01 | locus YDL185W, strain tfp1, active compounds read low 0.983 | locus YDL192W, strain arf1, active compounds read low 0.988 | locus YDR001C, strain nth1, active compounds read low 1.01 | locus YDR069C, strain doa4, active compounds read low 1.03 | locus YDR101C, strain arx1, active compounds read low 0.997 | locus YDR137W, strain rgp1, active compounds read low 1.02 | locus YDR150W, strain NUM1, active compounds read low 1.02 | locus YDR159W, strain sac3, active compounds read low 0.965 | locus YDR162C, strain NBP2, active compounds read low 1.05 | locus YDR195W, strain ref2 0.98 | locus YDR297W, strain sur2, active compounds read low 1.01 | locus YDR318W, strain mcm21, active compounds read low 1 | locus YDR334W, strain swr1, active compounds read low 1 | locus YDR335W, strain msn5, active compounds read low 1 | locus YDR388W, active compounds read low 0.992 | locus YDR392W, strain spt3, active compounds read low 1.02 | locus YDR502C, strain sam2, active compounds read low 0.998 | locus YEL003W, strain gim4, active compounds read low 1.01 | locus YEL037C, strain rad23, active compounds read low 1.01 | locus YEL061C, strain CIN8 (second series), active compounds read low 1.02 | locus YEL061C, strain CIN8, active compounds read low 1 | locus YER015W, strain faa2, active compounds read low 0.998 | locus YER016W, strain bim1, active compounds read low 0.999 | locus YER110C, active compounds read low 0.985 | locus YER111C, strain swi4, active compounds read low 1.01 | locus YER155C, strain BEM2 (second series), active compounds read low 1.02 | locus YER155C, strain BEM2, active compounds read low 0.99 | locus YER167W, strain BCK2, active compounds read low 1.01 | locus YFR010W, strain ubp6, active compounds read low 1.01 | locus YGL078C, strain dbp3, active compounds read low 0.989 | locus YGL086W, strain mad1, active compounds read low 0.997 | locus YGL167C, strain pmr1, active compounds read low 1 | locus YGL173C, strain kem1, active compounds read low 1 | locus YGL227W, strain vid30, active compounds read low 1 | locus YGL240W, strain doc1, active compounds read low 1.01 | locus YGL248W, strain PDE1, active compounds read low 1.01 | locus YGL253W, strain hxk2, active compounds read low 1 | locus YGR135W, strain pre9, active compounds read low 0.975 | locus YGR252W, strain gcn5, active compounds read low 0.979 | locus YHR013C, strain ard1, active compounds read low 0.996 | locus YHR027C, strain rpn1, active compounds read low 0.984 | locus YHR030C, strain SLT2, active compounds read low 0.997 and 1.06 | locus YHR079C, strain IRE1 (second series), active compounds read low 0.994 | locus YHR079C, strain IRE1, active compounds read low 1.07 | locus YHR094C, strain hxt1, active compounds read low 0.984 | locus YHR129C, strain ARP1, active compounds read low 1 | locus YHR142W, strain chs7, active compounds read low 1 | locus YHR200W, strain rpn10, active compounds read low 0.995 | locus YIL066C, strain RNR3, active compounds read low 1.02 | locus YIL073C, strain SPO22, active compounds read low 1 | locus YIL125W, strain kgd1, active compounds read low 1 | locus YIR030C, strain dcg1, active compounds read low 0.998 | locus YJL092W, strain hpr5, active compounds read low 1 | locus YJL095W, strain BCK1 (second series), active compounds read low 1.01 | locus YJL095W, strain BCK1, active compounds read low 1.05 and 0.974 | locus YJL115W, strain asf1, active compounds read low 0.999 | locus YJL129C, strain trk1, active compounds read low 1.03 | locus YJL134W, strain LCB3, active compounds read low 0.993 | locus YJL154C, strain vps35, active compounds read low 1.01 | locus YJL164C, strain tpk1, active compounds read low 1 | locus YJL166W, strain qcr8, active compounds read low 1.01 | locus YJL168C, strain set2, active compounds read low 1 | locus YJL187C, strain SWE1 (second series), active compounds read low 1.03 | locus YJL187C, strain SWE1, active compounds read low 1 | locus YJR043C, strain POL32, active compounds read low 1.02 | locus YJR066W, strain TOR1, active compounds read low 0.981 | locus YJR075W, strain HOC1, active compounds read low 1.02 | locus YKL009W, strain mrt4, active compounds read low 0.982 | locus YKL068W, active compounds read low 0.998 | locus YKL085W, strain MDH1 (second series), active compounds read low 1.01 | locus YKL085W, strain MDH1, active compounds read low 1.01 | locus YKL160W, strain elf1, active compounds read low 1 | locus YKL190W, strain CNB1, active compounds read low 1.02 | locus YKR001C, strain vps1, active compounds read low 1 | locus YKR026C, strain gcn3, active compounds read low 0.997 | locus YKR091W, strain srl3, active compounds read low 1 | locus YLL001W, strain dnm1, active compounds read low 1.01 | locus YLL026W, active compounds read low 0.99 | locus YLL041C, strain sdh2, active compounds read low 1.01 | locus YLR027C, strain aat2, active compounds read low 1 | locus YLR039C, strain RIC1, active compounds read low 1.05 | locus YLR058C, strain SHM2, active compounds read low 1.01 | locus YLR102C, strain apc9, active compounds read low 0.983 | locus YLR113W, strain HOG1, active compounds read low 0.999 | locus YLR221C, strain rsa3, active compounds read low 1.03 | locus YLR258W, strain gsy2, active compounds read low 1.01 | locus YLR262C, strain YPT6 (second series), active compounds read low 1.01 | locus YLR262C, strain YPT6, active compounds read low 1.07 | locus YLR268W, strain sec22, active compounds read low 1 | locus YLR320W, strain mms22, active compounds read low 0.999 | locus YLR330W, strain CHS5, active compounds read low 0.994 | locus YLR342W, strain FKS1 (second series), active compounds read low 1.02 | locus YLR342W, strain FKS1, active compounds read low 1 | locus YLR357W, strain rsc2, active compounds read low 0.971 | locus YLR370C, strain arc18, active compounds read low 1 | locus YLR371W, strain rom2, active compounds read low 0.982 | locus YLR384C, strain iki3, active compounds read low 0.986 | locus YLR418C, strain cdc73, active compounds read low 1.01 | locus YML016C, strain PPZ1, active compounds read low 0.987 | locus YML032C, strain rad52, active compounds read low 1.01 | locus YML120C, strain ndi1, active compounds read low 0.994 | locus YML124C, strain tub3, active compounds read low 0.994 | locus YMR058W, strain fet3, active compounds read low 0.999 | locus YMR078C, strain ctf18, active compounds read low 0.976 | locus YMR125W, strain sto1, active compounds read low 1 | locus YMR129W, active compounds read low 0.996 | locus YMR205C, strain PFK2, active compounds read low 1.02 | locus YMR223W, strain ubp8, active compounds read low 0.984 | locus YMR231W, strain pep5, active compounds read low 0.996 | locus YMR307W, strain GAS1, active compounds read low 0.96 | locus YNL067W, strain RPL9B, active compounds read low 1.04 | locus YNL071W, strain lat1, active compounds read low 1.01 | locus YNL183C, strain NPR1, active compounds read low 0.973 | locus YNL209W, strain ssb2, active compounds read low 1.01 | locus YNL233W, strain BNI4, active compounds read low 1.02 | locus YNL248C, strain rpa49, active compounds read low 0.984 | locus YNL250W, strain rad50, active compounds read low 0.978 | locus YNL271C, strain bni1, active compounds read low 0.987 | locus YNL298W, strain CLA4, active compounds read low 0.987 | locus YNL307C, strain MCK1, active compounds read low 1.02 | locus YNL322C, strain KRE1 (second series), active compounds read low 0.993 | locus YNR049C, strain mso1, active compounds read low 1 | locus YNR052C, strain pop2, active compounds read low 0.984 | locus YOL006C, strain TOP1, active compounds read low 1.06 | locus YOL012C, strain htz1 0.871 | locus YOL147C, strain pex11, active compounds read low 0.995 | locus YOR001W, strain rrp6, active compounds read low 1.01 | locus YOR061W, strain CKA2, active compounds read low 0.997 | locus YOR069W, strain VPS5, active compounds read low 0.99 | locus YOR070C, strain gyp1, active compounds read low 1.01 | locus YOR080W, strain dia2, active compounds read low 1.01 | locus YOR083W, strain WHI5, active compounds read low 1.01 | locus YOR106W, strain vam3, active compounds read low 1.04 | locus YOR136W, strain idh2, active compounds read low 0.985 | locus YOR144C, strain elg1, active compounds read low 0.997 | locus YOR184W, strain ser1, active compounds read low 1.03 | locus YOR231W, strain MKK1, active compounds read low 1.01 | locus YOR265W, strain rbl2, active compounds read low 1.01 | locus YOR270C, strain vph1, active compounds read low 1.22 | locus YOR290C, strain snf2, active compounds read low 1.02 | locus YOR316C, strain cot1, active compounds read low 0.983 | locus YPL051W, strain arl3, active compounds read low 1.01 | [1] 1.06 | locus YPL078C, strain atp4, active compounds read low 1.01 | locus YPL106C, strain sse1, active compounds read low 0.985 | locus YPL240C, strain hsp82, active compounds read low 0.995 | [2] 1.01 | locus YPL256C, strain CLN2, active compounds read low 1.06 | locus YPR119W, strain clb2, active compounds read low 0.996 | locus YPR141C, strain kar3, active compounds read low 0.982 | locus YPR163C, strain tif3, active compounds read low 0.997 | locus YPR167C, strain met16, active compounds read low 1.01 | strain wtn01, active compounds read low 0.984
